tested on: VDR:RXRa (NR concentration 270 nM, RXRa partner concentration 90 nM); assay: PBM binding z-score (relative to random genomic background probes); higher = stronger binding; sequences stand for … in GC…GCGATTGACAGCGTAGAATGAAGG
Experimental: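 Protein-binding microarray (Agilent 4x180K custom design, double-stranded 60-nt probes: 5' GC cap, 34-nt variable region, 24-nt constant primer region; full probe sequence given). Purified or IVT nuclear receptor:RXRα heterodimers (3:1 NR:RXRα, mostly 270:90 nM) or homodimers were incubated for 1 h in PBS with 2% milk and no ligand, then detected with Alexa488 antibodies. Fluorescence from o1-orientation probes (~5 replicates averaged) was converted to z-scores against 500 random hg19 background probes. Variable regions are seed direct-repeat (DR0–DR5) sites, all their single-nucleotide variants and half-site ablations.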

Going from TCTTGTAGATCAAAGGTTAAGAAGGCCGAAGCCT to GGAACGAGGGCAAGTTGATGGCAGAGTTTGATGG, the PBM binding z-score falls from 2.65 to 0.912.

Going from AGAACGAGGGCACGCTGAGATGATAGCAGAGTAG to AATACAGGGTCACTAGGCCAGGGTAGGTACGAAT, the PBM binding z-score rises from 0.702 to 4.

Going from CGTCAAAGTTCAACTAAGGTAACGTTAAGCACGC to AGAATCAGGTTATTAAGATCAGGGAATTGCGGTC, the PBM binding z-score falls from 4.69 to 1.08.

Going from ATGTCTAGGTAACAAGTTCAGTGAAAGAGAGGAC to AGTCAAAGTTCATTTAGGTAACGTAAGATATGCT, the PBM binding z-score rises from 2.14 to 4.97.

First: CAAACTTGGTCAAGGTCAAAGTCGGTTTGTGCCA
Second: GGAACGAGGGCATTCGAGTTGATCGCATGGCGAT
The PBM binding z-score of the first is higher: 4.47 for the first, 3.61 for the second.

First: TCTTGTAGATCAACAGGGGGTTAAGAAAGATCGA
Second: CAAACTAGGTCAAGGTCAAAGACGGTTTGTGCCA
The PBM binding z-score of the first is lower: 2.13 for the first, 4.74 for the second.

Compared with GATACAGGGTCAAGGCAAGAGTACGCGTATTGAT, GCTTACGGGTTAAAGGTTATAGCATGAATAGAAT is lower in PBM binding z-score: 4.62 for the first, 3.18 for the second.

Compared with ATCGATAGGTCGTGAGGTGAGTATACAGAAAGGC, ATCGAAAGCTCGTGAGGTGAGTATACAGAAAGGC is lower in PBM binding z-score: 1.08 for the first, -0.256 for the second.

Compared with TTACCTAGGTGAAGGTCGTTGATCCCTCTGTAGA, GCTTATAGGTAATACAAGGTGAAAGTCCGATTGT is lower in PBM binding z-score: 1.06 for the first, 0.401 for the second.

Going from AGAAGGAGGTTATACGTAGATCAGGGAAGAAAGT to TAGCCTAGGTCAGATCGCGCCAGTATACGCTATA, the PBM binding z-score falls from 0.711 to 0.314.

Compared with CCGACTGGGCCAAAAAGGTCATTGATGCCGATAA, ATTCGGAGGACAAAGGTCAGAGCTACGCCAGTGA is lower in PBM binding z-score: 4.64 for the first, 3.4 for the second.

First: TCTAGCAGGCCAGAGGGTTACTCAAGAGGTACGG
Second: CCTAGCAGTCCAATCTGGGTCACTCAAGGCTTGA
The PBM binding z-score of the first is lower: -0.176 for the first, 0.794 for the second.

Compared with ACTACCAGGCCAAGTTTGGGTCACTCAAACAAAG, CCTAGCAGGTCAGGGTCACTCAAGCATTTCGCTT is higher in PBM binding z-score: 1.08 for the first, 4.13 for the second.

Going from CCTTACGGGTCACTCCAGGTTATAGTATCGGAGT to CCGACTGGGGCAGATAGGTTACCATACCATCCGG, the PBM binding z-score falls from 4.39 to -0.389.

Compared with CAAACTAGGTCAATGTCAAAGTCGGTTTGTGCCA, AATACAGAGTCATCGTAGGCCAGAGTACGCACAG is lower in PBM binding z-score: 1.58 for the first, -0.242 for the second.

Going from ATCTCTAGGTAAGACTCAGTTCAGTGTAGAACGC to ACCATTAGTTGAGACGAGGGCAACCGATAGGTTG, the PBM binding z-score falls from 1.02 to 0.755.

Going from CAAACTAGGTCACAGAGGTCCAAGTCCGTGCGTA to AGTCAAAGTTCACTAGGTCACGTAAGATTCAGCT, the PBM binding z-score rises from 5 to 5.1.

Compared with ACTAGCAAGCCAAGGGTCACTCAAGATTAGTCCG, TCTTGTAGAGCAAAGGTTAAGAAAGCCGAAGCCT is lower in PBM binding z-score: 2.68 for the first, 0.679 for the second.

Compared with CTCGAAAGGTCGTGCTCAGGTGACTATACCAAAC, GCTATTAGTAGAAAGGGCAACCGAATGATTCTCG is lower in PBM binding z-score: 3.53 for the first, 0.11 for the second.

First: CAATCTAGGTCACCGGAAGGTCAAAGTCCGCATG
Second: TCTGCTAGGTCAGTTGGTCACCTAACGAGCTGCC
The PBM binding z-score of the first is higher: 6.01 for the first, 0.235 for the second.

— the supplement of paper PMC6555819
